# Assay results: PubChem BioAssay (EPA / NIEHS)
# Results filed as inconclusive are left out. Calls of active or inactive are those of the source. Rule for the calls: active = hit-call score of the fitted dose curve at least 0.9, where 1 is the maximum; inconclusive = response in the unintended direction; inactive = score below 0.9.
# Target: Estrogen receptor (Homo sapiens) (UniProt P03372)
# Assay: ATG_ERa_TRANS: Attagene TRANS-FACTORIAL HepG2 Assay for human Estrogen Receptor alpha (ERa) (AID 2282970)
# Conditions: HepG2 Attagene TRANS ERa GAL4 reporter, mRNA
# Experimental: ATG_TRANS is a cell-based, multiplexed-readout assay that uses HepG2, a human liver cell line, with measurements taken at 24 hours after chemical dosing in a 24-well plate.ATG_ERa_TRANS is one of 30 assay component(s) measured or calculated from the ATG_TRANS assay. It is designed to make measurements of mRNA induction, a form of inducible reporter, as detected with fluorescence intensity signals by Reverse transcription polymerase chain reaction (RT-PCR) and Capillary electrophoresis technology.Data from the assay component ATG_ERa_TRANS was analyzed into 1 assay endpoint. This assay endpoint, ATG_ERa_TRANS, was analyzed in the positive analysis fitting direction relative to DMSO as the negative control and baseline of activity. Using a type of inducible reporter, measures of mRNA for gain-of-signal activity can be used to understand the reporter gene at the transcription factor-level as they relate to the gene ESR1. Furthermore, this assay endpoint can be referred to as a primary readout, because this assay has produced multiple assay endpoints where this one serves a reporter gene function. To generalize the intended target to other relatable targets, this assay endpoint is annotated to the nuclear receptor intended target family, where the subfamily is steroidal.
# Human liver HepG2 cells are transiently transfected with multiple reporter transcription units (MRTUs) in 6-well plates using FuGene 6 reagent (Roche; 3 ml FuGene/1 mg DNA). The MRTU constructs are regulated by a cis-regulating element (promoter). […] A major difference between the CIS and TRANS system is that in CIS activities of endogenous TFs are measured, whereas the TRANS assay evaluates changes in activities of exogenous, chimeric NR-Gal4 proteins. […] At the end of 24 hour incubation, total RNA was isolated using TriZol reagent (Invitrogen). The isolated RNA is then reverse-transcribed using oligo(dT) primer and Mo-MLV reverse transcriptase (Invitrogen) with DNAse I (Ambion) treatment for 30 min. The one-tenth of the produced cDNA was amplified by PCR using Taq DNA polymerase (Invitrogen) and two reporter sequence-specific primers. The PCR products were fluorescently labeled by primer extension with 6-arboxyfluorescein (6-FAM) 5'-labeled reporter sequence-specific primer (2 min at 95 C, 20 s at 68 C and 10 min at 72 C) and these products were digested with 5U of HpaI (New England Biolabs) for 2h at 37 C. […] The raw capillary electrophoresis data was processed using Attagraph software (Attagene).
# Chain of Estrogen receptor (Homo sapiens) (P03372 whole entry, looked up): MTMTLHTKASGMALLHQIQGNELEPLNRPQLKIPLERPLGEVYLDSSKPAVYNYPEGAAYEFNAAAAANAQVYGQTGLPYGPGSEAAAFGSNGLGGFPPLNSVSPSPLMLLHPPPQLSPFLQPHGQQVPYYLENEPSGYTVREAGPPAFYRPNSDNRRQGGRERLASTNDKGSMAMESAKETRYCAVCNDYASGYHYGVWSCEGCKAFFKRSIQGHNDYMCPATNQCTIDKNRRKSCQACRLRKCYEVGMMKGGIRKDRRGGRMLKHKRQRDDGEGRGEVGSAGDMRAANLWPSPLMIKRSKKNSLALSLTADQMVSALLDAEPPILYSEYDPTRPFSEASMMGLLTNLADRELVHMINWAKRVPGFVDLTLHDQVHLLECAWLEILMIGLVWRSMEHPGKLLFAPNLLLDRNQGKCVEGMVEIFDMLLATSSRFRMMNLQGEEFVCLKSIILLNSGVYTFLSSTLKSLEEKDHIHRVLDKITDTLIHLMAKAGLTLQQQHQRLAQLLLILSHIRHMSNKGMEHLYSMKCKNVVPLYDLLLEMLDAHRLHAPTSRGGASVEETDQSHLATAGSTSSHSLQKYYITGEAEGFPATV
Compound,outcome,AC50
CCN(CC#N)c1cccc(C)c1,inactive,
c1ccc2c(c1)ccc1ncccc12,inactive,
CC(=O)Oc1ccc(C(C)=O)cc1,inactive,
CCN(CC)c1ccc(C(=O)c2ccccc2C(=O)O)c(O)c1,inactive,
C[C@]12CCC(=O)C=C1CC[C@@H]1[C@@H]2C(=O)C[C@@]2(C)[C@H]1CC[C@]2(O)C(=O)CO,inactive,
C#CC1(O)CC[C@H]2[C@@H]3CCC4=CCCC[C@@H]4[C@H]3CC[C@@]21C (stereo not given in full),,0.00914 µM (active)
CC1=CC[C@H]2C[C@@H]1C2(C)C,inactive,
CCCCCCOc1cc(C)c(O)c(C)c1C,inactive,
c1ccc2c(c1)ccc1cc3c(ccc4ccccc43)cc12,inactive,
CC1(C)O[C@@H]2C[C@H]3[C@@H]4C[C@H](F)C5=CC(=O)CC[C@]5(C)[C@H]4[C@@H](O)C[C@]3(C)[C@]2(C(=O)CO)O1,inactive,
C=C1C2CCC(C2)C1(C)C (stereo not given),inactive,
CCC(C)OC(=O)c1ccc(O)cc1 (stereo not given),,0.75 µM (active)
O=C1c2ccccc2C(=O)C1c1nc2ccccc2c(Br)c1O,inactive,
COC(=O)c1cc(Cl)ccc1[N+](=O)[O-],inactive,
O=C(O)CCCCCCCCCC(=O)O,,22.7 µM (active)
[Cl][Bi]([Cl])([c]1ccccc1)([c]1ccccc1)[c]1ccccc1,,2.74 µM (active)
c1ccc(CCCc2ccncc2)cc1,inactive,
O=c1c2ccccc2oc2ccccc12,,27.8 µM (active)
Cc1cc(C)c(C)cc1C,inactive,
CCCCCCCC/C=C\CCCCCCCC(=O)OCCO,inactive,

Compound,outcome,AC50
C=C(C)C(=O)OCCOc1ccccc1,inactive,
Nc1ccc(N=Nc2ccccc2)c(N)n1,,27.8 µM (active)
C=C(C)[C@H]1CC=C(C)CC1,inactive,
Cc1ccc(OC(=O)CC(C)C)cc1,inactive,
COc1cc(C)ccc1C(C)C,inactive,
C=CC(=O)OCC(Br)CBr (stereo not given),,100 µM (active)
C=C(C)CCO,inactive,
CCOC(=O)CC,inactive,
O=C(c1ccccc1)c1ccc(O)c(O)c1O,,27.3 µM (active)
Nc1ccc(N)c(Cl)c1,,25.5 µM (active)
NC(=O)c1ccccc1O,inactive,
CCCc1ccc(OC)cc1,inactive,
CC(C)(Oc1ccc(C2CC2(Cl)Cl)cc1)C(=O)O (stereo not given),inactive,
ON(Cc1ccccc1)Cc1ccccc1,inactive,
O=C1C(N(CO)C(=O)NCO)N(CO)C(=O)N1CO (stereo not given),inactive,
CCCCCCC1(C)CCC(=O)O1 (stereo not given),inactive,
Cc1c(C)c([N+](=O)[O-])c(C(C)(C)C)c([N+](=O)[O-])c1C,inactive,
CC(C)(C)c1ccc(N)cc1,inactive,
CC(=O)OCCC1CCCCC1,inactive,
c1ccc(-c2ccccn2)nc1,inactive,
